We go through 14 compounds from PubChem BioAssay (NCI).

Compounds without any hit were thinned out: in the full panel of roughly 83,000, 20% have a hit.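 Note: values are percent growth. 100 is the growth of untreated cells, values between 100 and 0 indicate rising inhibition; between -100 and 0 indicates cell death.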 A number with no mark means an inactive call. Calls of active or inactive are those of the source. The calls were made as follows: active = growth percent below 10; inactive = the rest.

What all share (test): NCI-60 one-dose screen, 48 h (100 = growth as untreated, 0 = no growth, -100 = all killed)
Holding throughout (conditions): 10 µM

Assay [1] concerns HCT-15 colon.
Assay [2] relates to HT29 colon.
In assay [3] the test system is SNB-75 CNS.
In assay [4] the test system is SNB-19 CNS.
Assay [5] concerns U251 CNS.
Assay [6] has as its system SK-MEL-5 melanoma.
In assay [7] the test system is UACC-62 melanoma.
Assay [8] deals with LOX IMVI melanoma.
Assay [9] concerns SK-MEL-28 melanoma.

On to `Cc1ccc(-n2c(C)nn3c(=O)c4c5c(sc4nc23)CN(C)CC5)cc1`, for which the growth in [1] is 101%; in assay [2], 86.6%; in assay [3], 93.4%; in assay [4], 105%; in assay [5], 101%; in assay [6], 106%. Moreover, the growth is 101% in assay [7], 95.1% in [8] and 106% in assay [9].

On to `Nc1ccccc1NC(=O)c1ccc(CCCC(=O)Nc2ccc(C3CC3N)cc2)cc1` (stereo unspecified), for which the growth was 87.4% in assay [1]; 9.38% (active) in assay [2]; 66.4% in [3]; 49.7% in assay [4]; 4.65% (active) in [5]; -41.1% (active) in assay [6]. Also, the growth is -24.8% (active) in assay [7], 12.8% in assay [8] and 18% in [9].

Regarding `NC(=O)c1cccc(-n2ccc3cc(NC(=O)Nc4ccc(Cl)c(C(F)(F)F)c4)ccc32)n1`, the growth in assay [1] was 56.6%; in assay [2], 61.9%; in assay [3], 47.5%; in [4] it was 71%; in assay [5], 56.5%; in assay [6], 78.3%. Besides, the growth in assay [7] is 70.9%; in assay [8], 76.9%; in [9] it was 79.4%.

As to `COc1ccc(C(=O)N/N=C/c2cc(C(F)(F)F)ccc2Cl)cc1`, the growth in assay [1] was 73.2%; in assay [2] it was 99.7%; in assay [3], 101%; in [4], 91.9%; in [5], 109%; in assay [6], 85.5%. The growth is 76.9% in [7], 92.4% in [8] and 96.5% in [9].

With `CCn1c(SC/C(=N/O)c2ccccc2)nnc1-c1ccccc1`, the growth is 101% in assay [1]; 104% in assay [2]; 87.8% in assay [3]; 98.9% in [4]; 102% in assay [5]; 100% in [6]. Moreover, the growth in [7] is 86.2%; in assay [8], 104%; in assay [9] it was 106%.

Turning to `CCOC(=O)c1sc2ncnc(Nc3ccc4c(cnn4C(=O)Nc4ccc(C)c(Cl)c4)c3)c2c1C`, the growth is 95.3% in assay [1]; 90% in [2]; 110% in assay [3]; 103% in [4]; 99.3% in assay [5]; 102% in assay [6]. Moreover, the growth in assay [7] was 99.6%; in [8], 96%; in assay [9], 111%.

Take `c1cnc2[nH]cc(-c3nc(-c4ccsc4)cs3)c2c1`: the growth in assay [1] was 86.1%; in assay [2], 104%; in [3] it was 90.7%; in assay [4], 102%; in assay [5], 90.4%; in assay [6], 81.6%. Also, the growth was 96.2% in [7], 96.2% in [8] and 122% in assay [9].

On to `COc1ccc(-c2cc(-c3cc(OC)ccc3OC)nc(N)c2C#N)cc1`, for which the growth is 51.2% in [1]; 60.7% in assay [2]; 16.3% in [3]; 48.8% in assay [4]; 61.2% in assay [5]; 63% in assay [6]. Also, the growth was 42.3% in assay [7], 58.6% in assay [8] and 88.5% in assay [9].

`CCOC(=O)c1cc(C(=O)c2cc(OC)c(OC)c(OC)c2)n2ncc3ccccc3c12`: the growth in assay [1] was 58.5%; in [2], 29.6%; in [3], 79.5%; in assay [4], 88.2%; in assay [5] it was 81%; in assay [6] it was 34.5%. In addition, the growth is 70.2% in assay [7], 66.3% in assay [8] and 90.9% in [9].

Turning to `CCCCCCCCCCOC(c1ccccc1)c1ccccc1`, the growth in assay [1] is 81.1%; in assay [2], 66.7%; in [3] it was 95.1%; in assay [4] it was 96%; in assay [5], 94.2%; in assay [6], 104%. In addition, the figures for the growth in assay [7], in assay [8] and in [9] were 81.5%, 79.6% and 96.2%, respectively.

`Clc1nc2ccccc2cc1Cn1nnc(Cc2ccccc2)n1`: the growth was 65% in assay [1]; 71.5% in assay [2]; 55.4% in assay [3]; 89.9% in assay [4]; 76.3% in [5]; 0.724% (active) in assay [6]. Also, the growth in assay [7] is 51.7%; in assay [8], 53.6%; in assay [9] it was 84.7%.

In the case of `CC1=NN(C(=O)c2nn(-c3ccc(Cl)cc3)cc2O)C(=O)C1`, the growth was 34.5% in [1]; 41.8% in [2]; 28.7% in [3]; 59.6% in assay [4]; 47.9% in assay [5]; 64.9% in assay [6]. Besides, the growth in assay [7] is 41.5%; in assay [8] it was 40.5%; in assay [9] it was 72.1%.

`COc1cc(C2CC(c3ccccc3)=NN2C(C)=O)cc(OC)c1OC` (stereo unspecified): the growth in assay [1] is 25.6%; in [2] it was 11.4%; in assay [3], -17.1% (active); in assay [4] it was 49%; in assay [5], 27.7%; in [6], 35.3%. Moreover, the growth was 44.6% in assay [7], 41.7% in assay [8] and 59.3% in assay [9].

On to `Cc1c2cnccc2c(C)c2c1c1cc(O)ccc1n2C(C)C`, for which the growth in assay [1] was 2.12% (active); in assay [2] it was 25%; in [3], 0.198% (active); in assay [4], 18.3%; in assay [5], 17.8%; in assay [6], -49.3% (active). Moreover, the results for the growth in assay [7], in assay [8] and in [9] were -15.7% (active), -17.2% (active) and 6.18% (active), respectively.
